A selection: hits, their analogues and other compounds. The true share with any hit is near 7%.
ADAM10 inh: ADAM10 inhibition, QFRET primary screen | recombinant ADAM10, EDANS/DABCYL FRET peptide cleavage, 3 h | inhibition, % at 7 µM | 370,000 compounds, 0.62% hits | AID 720582;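 active = inhibition above a per-campaign cutoff equal to the mean of compounds falling between control-based bounds plus 3 SD, cut at about 20% in these data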
ADAM17 inh: ADAM17 inhibition, QFRET primary screen. P78536. recombinant ADAM17, EDANS/DABCYL FRET peptide cleavage. inhibition, % at 6.95 µM. 370,000 compounds, 0.83% hits;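 active = inhibition above the mean of compounds lying between control limits plus 3 SD, set per campaign, cut at about 8.5% in these data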
KLK7 zymogen act: activators of human kallikrein-7 zymogen. purified proKLK7, EDANS-DABCYL substrate fluorescence; 100% is mature enzyme control, 0% vehicle. activation, % at 7 µM. 370,000 compounds, 0.9% hits. AID 652039;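 active = activation above the mean of all tested compounds plus 3 SD, computed per campaign excluding outliers beyond control limits, cut at about 13% in these data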
GRIN3A LBD mod: modulates the human NR3A ligand-binding domain. 340,000 compounds, 2.5% hits. NR3A LBD differential scanning fluorimetry, Tm shift; 0% = protein alone, 100% = glycine-bound protein. AID 1259313. Tm shift relative to glycine control, % at 25 µM;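 active = melting temperature shift of at least 10% of the positive control shift, at one fixed dose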
rCAG binder: binds r(CAG) RNA repeats; r(CAG) RNA repeat, TO-PRO-1 dye displacement fluorescence; inhibition, % at 3 µM; 370,000 compounds, 1.3% hits; AID 651821;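 active = inhibition above the plate cutoff, the mean of all test compounds on that plate plus 3 SD, cut at about 35% in these data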;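 note: higher means more dye released from RNA so lower well fluorescence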
AHR activator: activators of human aryl hydrocarbon receptor; AHR-responsive luciferase reporter cells, luminescence; activation, % at 5 µM; 320,000 compounds, 2.5% hits; AID 2796; in the data active = activation above about 47%
Target sequence (P35869 whole entry, looked up): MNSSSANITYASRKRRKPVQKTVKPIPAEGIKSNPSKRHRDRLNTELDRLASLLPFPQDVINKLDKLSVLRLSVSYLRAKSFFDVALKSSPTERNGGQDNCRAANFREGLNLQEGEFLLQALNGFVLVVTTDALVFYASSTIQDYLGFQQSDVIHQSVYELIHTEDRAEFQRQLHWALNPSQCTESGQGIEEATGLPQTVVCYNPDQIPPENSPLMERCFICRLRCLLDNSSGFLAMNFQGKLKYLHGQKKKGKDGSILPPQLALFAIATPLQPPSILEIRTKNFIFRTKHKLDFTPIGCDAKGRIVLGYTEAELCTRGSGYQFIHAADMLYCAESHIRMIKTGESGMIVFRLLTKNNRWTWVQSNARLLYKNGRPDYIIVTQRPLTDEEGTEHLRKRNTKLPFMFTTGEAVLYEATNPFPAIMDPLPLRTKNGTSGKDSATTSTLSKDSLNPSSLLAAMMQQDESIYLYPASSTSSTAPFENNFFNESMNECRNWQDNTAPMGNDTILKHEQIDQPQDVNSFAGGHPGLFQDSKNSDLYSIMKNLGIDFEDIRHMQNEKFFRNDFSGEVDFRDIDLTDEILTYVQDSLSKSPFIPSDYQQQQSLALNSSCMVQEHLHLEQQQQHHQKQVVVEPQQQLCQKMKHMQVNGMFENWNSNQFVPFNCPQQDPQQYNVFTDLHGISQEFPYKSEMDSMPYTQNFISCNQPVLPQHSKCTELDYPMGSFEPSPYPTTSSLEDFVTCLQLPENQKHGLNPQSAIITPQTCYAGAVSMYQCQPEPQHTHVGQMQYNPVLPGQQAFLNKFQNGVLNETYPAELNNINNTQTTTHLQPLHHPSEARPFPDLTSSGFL
rCAG bind conf: r(CAG) RNA repeat binding, confirmation. shares compounds with rCAG binder. TO-PRO-1 dye displacement fluorescence. inhibition, % at 3 µM. 4,300 compounds, 70% hits. AID 652065;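 active = inhibition above a per-plate cutoff, the mean inhibition of sample wells plus 3 SD, cut at about 35% in these data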;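 note: loss of TO-PRO-1 fluorescence as compound displaces dye from 1x1 AA loop RNA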
dCAG dye counter: disrupts DNA CAG TO-PRO-1 complex, flagging rCAG hits | shares compounds with rCAG binder | d(CAG) DNA oligo TO-PRO-1 dye displacement, fluorescence | inhibition, % at 3 µM | 4,300 compounds, 94% hits | AID 652068;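 active = inhibition above its plate's cutoff, the mean test-well inhibition plus 3 SD, cut at about 4.8% in these data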;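 note: hits displace the dye from DNA and so lower well fluorescence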
DNA CAG DR: counter-screen for rCAG binders: inhibitors of DNA CAG TO-PRO-1 complex; shares compounds with rCAG binder; DNA CAG/GTC duplex TO-PRO-1 dye displacement fluorescence; IC50, µM; 250 compounds, 20% hits; AID 686960; in the data active = IC50 below about 10 µM
A number is an active result; i = inactive; nt = no result given.

SMILES	ADAM10 inh	ADAM17 inh	KLK7 zymogen act	GRIN3A LBD mod	rCAG binder	AHR activator	rCAG bind conf	dCAG dye counter	others
O=C(Nc1cc(S(=O)(=O)Nc2ccccc2F)ccc1Cl)c1ccc(F)cc1F	i	i	i	i	47	i	42	13
CN(C)[C@H]1CCN(c2ccc3c(c2)O[C@@H]2CCN(C2)S3(=O)=O)C1	i	i	i	nt	i	nt	nt	nt
Cc1cccc(N2CCN(C(=O)Cc3c(C(=O)O)[nH]c4ccc(Cl)cc34)CC2)c1C	i	i	i	i	50	i	72	37
O=C1c2ccccc2C(=O)N1c1cccc(-c2csc(Nc3ccc4c(c3)OCO4)n2)c1	nt	nt	nt	nt	nt	i	nt	nt
COc1ccccc1/C=C/C=N/n1c(-c2cc(-c3ccccc3)n[nH]2)n[nH]c1=S	i	i	i	i	44.3	i	63.4	24.7
O=C(N[C@H](Cc1ccccc1)C(=O)N1CCN(c2ncccn2)CC1)[C@H]1O[C@@H](n2ccc(=O)[nH]c2=O)[C@H](O)[C@@H]1O	i	i	i	nt	i	nt	nt	nt
N=C1SC(c2ccccc2)C(=O)N1c1ncc(Cc2ccccc2Cl)s1 (stereo not given)	i	i	i	i	58.0	i	71.9	31.5	DNA CAG DR=i
COc1ccc(S(=O)(=O)Nc2cccc(S(=O)(=O)N3CCCCCC3)c2)cc1	i	i	i	i	i	i	nt	nt
Cc1cccc2sc(NNC(=O)c3cc(-c4cccs4)nc4ccccc34)nc12	i	i	i	i	38	i	36	16
COC(=O)COc1ccc(C2Nc3c(Cl)ccc(C(=O)O)c3C3C=CCC32)cc1 (stereo not given)	i	i	i	i	76.3	i	49.1	17.2
O=C(O)c1cccc(CSc2nc(-c3ccc(Cl)cc3)cc(C(F)(F)F)n2)c1	i	i	i	i	67.7	i	71.0	32.8	DNA CAG DR=i
O=C(Nc1ccc(C(=O)O)cc1)/C(=C/c1ccc2c(c1)OCO2)NC(=O)c1cccc(Br)c1	i	i	i	i	50.2	i	40.9	10.1
CC(C)C[C@H](NC(=O)c1nc[nH]c1C(=O)NC(c1ccccc1)c1ccccc1)C(=O)OC(C)(C)C	i	i	i	i	i	i	nt	nt
Clc1ccc(-c2onc3c2CCCC3)cc1	i	i	i	i	i	i	nt	nt
COC(=O)C1=C(C)N(Cc2ccc(C(F)(F)F)cc2)C(=NCc2ccccc2C(F)(F)F)NC1c1ccc(C(F)(F)F)cc1 (stereo not given)	i	i	i	nt	i	nt	nt	nt
Cc1ccc(S(=O)(=O)N/N=C2/CC(c3ccccc3)Oc3ccccc32)cc1[N+](=O)[O-] (stereo not given)	i	i	i	24.5	42.1	i	76.3	36.5
CCn1c2ccccc2c2cc(NC(=O)COC(=O)c3cc(F)ccc3C)ccc21	i	i	i	nt	i	nt	nt	nt
CC(C)(C)c1ccc(OCCSc2nc3ccccc3n2CC(=O)O)cc1	i	i	i	i	39.1	i	42.9	10.9
Cc1ccccc1-c1cc(=O)c2ccccc2o1	i	i	i	i	i	i	nt	nt
COc1ccc(OC)c(S(=O)(=O)n2c(CN3CCOCC3)nc3ccccc32)c1	i	i	i	nt	i	nt	nt	nt
Cn1c2ccccc2c2cc(/C=N/NC(=O)c3cc(O)cc(O)c3)ccc21	i	i	i	28	43	i	i	18
COc1ccc([C@H]2OC(=O)C[C@H]2C(=O)N2CCCC2)cc1OC	i	i	i	nt	i	nt	nt	nt
CCC[C@H]1[C@@H](NC(=O)C#Cc2ccccc2)CC[C@@]23CCCN2C(=O)CCC[C@@H]13	i	i	nt	nt	nt	nt	nt	nt
Cc1ccc(NC2=CC(=O)C(=O)c3ccccc32)c(C)c1	i	i	i	i	i	i	nt	nt
CC1=NN(c2ccc(C(=O)O)cc2)C(=O)/C1=C\c1ccc(OC(=O)c2cccs2)cc1	i	i	i	13.8	44.6	i	52.2	18.0
SMILES	ADAM10 inh	ADAM17 inh	KLK7 zymogen act	GRIN3A LBD mod	rCAG binder	AHR activator	rCAG bind conf	dCAG dye counter	others
O=C(O)CCn1cc(/C=C2\NC(=S)N(c3ccccc3)C2=O)c(-c2ccc(Br)cc2)n1	i	i	i	i	41	i	39	9.4
[N-]=C=C1C(=S)NC(=O)[C@H]([n+]2ccccc2)[C@H]1c1ccc(Cl)cc1	i	i	i	11.8	43.6	i	64.0	27.7
Cc1nnc(NC(=O)Nc2cccc(Cl)c2)s1	i	i	i	i	50	71	i	12
Cc1ccc(OCCNC(=O)[C@@H](Cc2ccccc2)NC(=O)[C@H]2O[C@@H](n3ccc(=O)[nH]c3=O)[C@H](O)[C@@H]2O)cc1C	i	i	i	nt	i	nt	nt	nt
O=C(Nc1cccc2cccnc12)c1ccccc1Cl	i	i	i	i	i	i	nt	nt
COC(=O)c1cc(=O)n(-c2ccc(C(F)(F)F)cc2)[nH]1	i	i	i	i	61.0	i	i	i
CC(=O)c1ccc(NC(=O)Nc2sc(NS(=O)(=O)c3ccccc3)nc2C)cc1	i	i	i	i	37.9	i	i	8.2
O=C(O)c1cccc(NC(=O)c2cn(-c3ccccc3)nc2-c2ccc(F)cc2)c1	i	i	i	i	38.4	i	i	5.5
COc1ccc(S(=O)(=O)/N=C2/NC(=O)/C(=C\c3ccco3)S2)cc1	i	i	i	i	64.9	i	44.4	12.3
Cc1[nH]nc(N=Cc2c(O)n(C)c(=O)n(C)c2=O)c1-c1ccccc1	nt	nt	nt	i	nt	i	nt	nt
O=C(/C=C/c1ccc(S(=O)(=O)N2CCOCC2)cc1)NCc1ccccc1Cl	i	i	i	i	i	i	nt	nt
COc1ccccc1NC(=O)c1cc2cc(Br)ccc2cc1O	i	i	i	31.6	71.5	54.8	48.6	25.4
CCn1nc(NS(=O)(=O)c2ccccc2)c2cc3cccc(C)c3nc21	i	i	i	i	40.8	i	i	11.2
COc1ccc(C(=O)/C(C#N)=N/Nc2cccc([N+](=O)[O-])c2)cc1	i	i	i	10.1	44.3	nt	51.6	13.1
O=C1CS(=O)(=O)N(Cc2cccc(F)c2)c2ccc(Br)cc21	i	i	i	i	52	i	i	14
COc1cccc(/C=C2/C(=O)NN(c3ccccc3)C2=O)c1	i	i	i	i	i	nt	nt	nt
CN1OC[C@@H]2CN(C(=O)c3ccc([N+](=O)[O-])cc3)[C@H](c3ccccc3Br)C[C@@H]21	i	i	i	nt	i	nt	nt	nt
CCCOc1ccc(/C=N/Nc2ccc(C(=O)O)cc2)c(OCCC)c1	i	i	i	21	55	nt	60	22
COC(=O)C1=C(C)N(Cc2cccc(C(F)(F)F)c2)C(=NCC2CC2)NC1c1cccc(C(F)(F)F)c1 (stereo not given)	i	i	i	nt	i	nt	nt	nt
COc1ccc(N2C[C@@]3(O)CC[C@@H](O)[C@@H](OC)[C@@H]3[C@@](C)(O)[C@@H]2CC=C(C)C)cc1	i	i	i	nt	i	nt	nt	nt
CCN(CC)c1ccc(/C=N/NC(=O)CN2CCCc3ccccc32)cc1	i	i	i	i	i	i	nt	nt

Screening data: PubChem BioAssay, several laboratories
